Measurements reported in PubChem BioAssay (NCI).
Compounds without any hit were thinned out: in the full panel of roughly 79,000, 15% have a hit. Calls of active or inactive are those of the source. No stated cut-off is given here; in the data, active means growth inhibition above about 70%; inactive means the rest.

Legend:
[1] = NCI Yeast Anticancer Drug Screen. Data for the mec2-1 strain (AID 157); settings: S. cerevisiae mec2-1 strain, active compounds read high
Outline: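 Cells of the genetically defined mec2-1 yeast strain are incubated with test compound. Inhibition of growth is calculated against vehicle-treated controls.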

[2] = NCI Yeast Anticancer Drug Screen. Data for the rad14 strain (AID 159);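 further: 0% = growth of vehicle-treated control cultures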; settings: S. cerevisiae rad14 strain growth inhibition, active compounds read high
Outline: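 Readout: yeast growth inhibition, referenced to vehicle-only cultures. Strain bears a defined alteration in DNA damage repair.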

[3] = NCI Yeast Anticancer Drug Screen. Data for the sgs1 mgt1 strain (AID 161);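 further: 0% = growth of cultures given vehicle only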; settings: S. cerevisiae sgs1 mgt1 strain, active compounds read high
Outline: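 Read-out: growth inhibition vs vehicle controls. Cells: mutant yeast strain deficient in DNA damage repair.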

[4] = NCI Yeast Anticancer Drug Screen. Data for the CLN2oe strain (AID 163);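 further: 0% = growth of vehicle-only control cultures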; settings: S. cerevisiae CLN2oe strain, active compounds read high
Outline: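 Strain altered in cell-cycle control, incubated with compound; growth compared to solvent-treated controls.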

[5] = NCI Yeast Anticancer Drug Screen. Data for the cln2 rad14 strain (AID 165);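 further: 0% = growth equal to vehicle treated cultures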; settings: S. cerevisiae cln2 rad14 strain, active compounds read high
Outline: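 The screen exposed genetically defined yeast (cln2 rad14) to test compounds and scored growth inhibition relative to vehicle-treated controls.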

[6] = NCI Yeast Anticancer Drug Screen. Data for the bub3 strain (AID 167); settings: S. cerevisiae bub3 mutant strain, active compounds read high
Outline: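 Part of a panel of yeast mutants defective in DNA damage repair or cell cycle regulation. Each strain is grown with compound, and inhibition is calculated relative to solvent-treated cultures.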

[7] = NCI Yeast Anticancer Drug Screen. Data for the wt2 strain (AID 169);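 further: 0% = growth of vehicle-treated yeast cultures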; settings: S. cerevisiae wt2 strain growth inhibition, active compounds read high
Outline: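 Steps: yeast strain treated with compound; growth recorded; inhibition calculated relative to cultures given vehicle alone.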

[8] = NCI Yeast Anticancer Drug Screen. Data for the mlh1 strain (AID 171);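 further: 0% = growth of vehicle-treated control cultures of the same strain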; settings: S. cerevisiae mlh1 strain growth inhibition, active compounds read high
Outline: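 Yeast screen: mutant strain plus compound, growth scored against vehicle control wells.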

[9] = NCI Yeast Anticancer Drug Screen. Data for the sgs1 strain (AID 173);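 further: 0% = growth of vehicle-only control cultures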; settings: S. cerevisiae sgs1 mutant, active compounds read high
Outline: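 Inhibition of yeast growth served as the measure. The mutant strain was treated with each compound, and growth was normalised to cultures receiving vehicle alone.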

[10] = NCI Yeast Anticancer Drug Screen. Data for the mlh1 rad18 strain (AID 175); settings: S. cerevisiae mlh1 rad18 strain growth inhibition, active compounds read high
Outline: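 Compound-treated yeast growth, normalised to vehicle controls. Strain bears defined DNA repair mutations.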

[11] = NCI Yeast Anticancer Drug Screen. Data for the rad18 strain (AID 177); settings: S. cerevisiae rad18 mutant growth inhibition, active compounds read high
Outline: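 Inhibition values reflect reduced yeast growth compared with vehicle-treated controls, using a strain engineered with a DNA damage repair defect.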

[12] = NCI Yeast Anticancer Drug Screen. Data for the rad52 strain (AID 147);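 further: 0% = growth of vehicle-treated control cultures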; settings: S. cerevisiae rad52 mutant growth inhibition, active compounds read high
Outline: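 Genetically altered yeast (DNA damage repair defect) treated with compound; inhibition calculated relative to vehicle.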

[13] = NCI Yeast Anticancer Drug Screen. Data for the rad50EPP+ strain (AID 151);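 further: 0% = growth of vehicle-treated control cultures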; settings: S. cerevisiae rad50 mutant strain, active compounds read high
Outline: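 Strain rad50EPP+; compound exposure; % growth inhibition vs vehicle.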

[14] = NCI Yeast Anticancer Drug Screen. Data for the mgt1 strain (AID 153); settings: S. cerevisiae mgt1 mutant growth inhibition, active compounds read high
Outline: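 Read-out: yeast growth inhibition vs vehicle control. Strain mgt1, drawn from a panel altered in DNA damage repair or cell cycle control.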

[15] = NCI Yeast Anticancer Drug Screen. Data for the rad50 strain (AID 155);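 further: 0% = growth of vehicle-only cultures of the same strain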; settings: S. cerevisiae rad50 strain growth inhibition, active compounds read high
Outline: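 Cells are treated with compound, grown, and their growth is then scored against vehicle-only cultures of the same repair-deficient yeast strain.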

[16] = at 5.0 µM (retest, dose inferred, filed as 0.5)
[17] = at 50.0 µM (retest, dose inferred, filed as 5.0)

Measured: growth inhibition

Cc1ccc(NC(=O)/C(CC2N=c3c(ccc4c(O)c5ccccc5c(O)c34)=NC2O)=N/NC(C)(C)C)cc1 (stereo unspecified)
inactive: [1]; at 100.0 µM 35% | [2]; at 1.2 µM 9% | [2]; at 3.7 µM -9% | [2]; at 11.0 µM -10% | [2]; at 33.0 µM 0% | [2]; at 100.0 µM 1% | [3]; [16] -7% | [3]; [17] 2% | [3]; at 50.0 µM -0.2% | [4]; at 1.2 µM -5% | [4]; at 3.7 µM -2% | [4]; at 11.0 µM 3% | [4]; at 33.0 µM 0% | [4]; at 100.0 µM 1% | [5]; [16] -25% | [5]; [17] -3% | [5]; at 50.0 µM -19.9% | [6]; at 1.2 µM -3% | [6]; at 3.7 µM -2% | [6]; [16] 3% | [6]; at 11.0 µM -1% | [6]; at 33.0 µM 1% | [6]; [17] 17% | [6]; at 50.0 µM 33.6% | [6]; at 100.0 µM -1% | [7]; at 1.2 µM 0% | [7]; at 3.7 µM 1% | [7]; at 11.0 µM 4% | [7]; at 33.0 µM 5% | [7]; at 100.0 µM 7% | [8]; at 1.2 µM 7% | [8]; at 3.7 µM 16% | [8]; at 11.0 µM 10% | [8]; at 33.0 µM 28% | [8]; at 100.0 µM 16% | [9]; at 1.2 µM 3% | [9]; at 3.7 µM 4% | [9]; at 11.0 µM 2% | [9]; at 33.0 µM 1% | [9]; at 100.0 µM 1% | [10]; [16] 3% | [10]; [17] 32% | [10]; at 50.0 µM 27.4% | [11]; at 1.2 µM -4% | [11]; at 3.7 µM 12% | [11]; at 11.0 µM 20% | [11]; at 33.0 µM 40% | [11]; at 100.0 µM 18%

CCc1cc(O)c(Cl)c(C)c1Cl
active: [12]; at 100.0 µM 75% | [13]; at 100.0 µM 90% | [14]; at 33.0 µM 73% | [14]; at 100.0 µM 96% | [15]; [17] 77% | [15]; at 100.0 µM 97% | [1]; [17] 86% | [1]; at 100.0 µM 73% | [2]; at 100.0 µM 90% | [4]; at 100.0 µM 71% | [6]; at 100.0 µM 85% | [7]; at 100.0 µM 90% | [8]; at 100.0 µM 81% | [9]; at 100.0 µM 92% | [10]; [17] 93%
inactive: [12]; at 1.2 µM -5% | [12]; at 3.7 µM 6% | [12]; at 11.0 µM -8% | [12]; at 33.0 µM 14% | [13]; at 1.2 µM -12% | [13]; at 3.7 µM 0% | [13]; at 11.0 µM -13% | [13]; at 33.0 µM 40% | [14]; at 1.2 µM 14% | [14]; at 3.7 µM 3% | [14]; at 11.0 µM 28% | [15]; at 1.2 µM -29% | [15]; at 3.7 µM -19% | [15]; [16] 42% | [15]; at 11.0 µM -31% | [15]; at 33.0 µM 43% | [15]; at 50.0 µM 29.6% | [1]; at 1.2 µM -8% | [1]; at 3.7 µM -5% | [1]; [16] 44% | [1]; at 11.0 µM -13% | [1]; at 33.0 µM 3% | [1]; at 50.0 µM 34.9% | [2]; at 1.2 µM 9% | [2]; at 3.7 µM -5% | [2]; at 11.0 µM -8% | [2]; at 33.0 µM 34% | [3]; [16] -9% | [3]; [17] 33% | [3]; at 50.0 µM 45.5% | [4]; at 1.2 µM 18% | [4]; at 3.7 µM -21% | [4]; at 11.0 µM 1% | [4]; at 33.0 µM 28% | [6]; at 1.2 µM -11% | [6]; at 3.7 µM 11% | [6]; [16] 21% | [6]; at 11.0 µM 5% | [6]; at 33.0 µM 31% | [6]; [17] 49% | [6]; at 50.0 µM 69.5% | [7]; at 1.2 µM -33% | [7]; at 3.7 µM -29% | [7]; at 11.0 µM -25% | [7]; at 33.0 µM 20% | [8]; at 1.2 µM 18% | [8]; at 3.7 µM 5% | [8]; at 11.0 µM 17% | [8]; at 33.0 µM 40% | [9]; at 1.2 µM -4% | [9]; at 3.7 µM 6% | [9]; at 11.0 µM 1% | [9]; at 33.0 µM 44% | [10]; [16] 48% | [10]; at 50.0 µM 13.9% | [11]; at 1.2 µM -14% | [11]; at 3.7 µM -30% | [11]; at 11.0 µM -40% | [11]; at 33.0 µM -27% | [11]; at 100.0 µM 63%

CCOC(=O)c1ccc(NC(=O)O/N=C(/Cl)C(C)C)cc1
active: [12]; at 100.0 µM 98% | [13]; at 100.0 µM 87% | [14]; at 33.0 µM 73% | [14]; at 100.0 µM 99% | [15]; [17] 92% | [15]; at 100.0 µM 98% | [1]; [17] 95% | [1]; at 50.0 µM 85.5% | [1]; at 100.0 µM 99% | [2]; at 100.0 µM 99% | [3]; [17] 98% | [3]; at 50.0 µM 81.8% | [4]; at 100.0 µM 97% | [5]; [17] 87% | [6]; [17] 97% | [6]; at 50.0 µM 76.6% | [6]; at 100.0 µM 98% | [7]; at 33.0 µM 91% | [7]; at 100.0 µM 99% | [8]; at 33.0 µM 84% | [8]; at 100.0 µM 99% | [9]; at 33.0 µM 93% | [9]; at 100.0 µM 99% | [10]; [17] 95% | [11]; at 100.0 µM 98%
inactive: [12]; at 1.2 µM -2% | [12]; at 3.7 µM 3% | [12]; at 11.0 µM 14% | [12]; at 33.0 µM 58% | [13]; at 1.2 µM 1% | [13]; at 3.7 µM 8% | [13]; at 11.0 µM 22% | [13]; at 33.0 µM 44% | [14]; at 1.2 µM -3% | [14]; at 3.7 µM -7% | [14]; at 11.0 µM -5% | [15]; at 1.2 µM -1% | [15]; at 3.7 µM 4% | [15]; [16] 5% | [15]; at 11.0 µM 7% | [15]; at 33.0 µM 48% | [15]; at 50.0 µM 55.4% | [1]; at 1.2 µM 1% | [1]; at 3.7 µM 1% | [1]; [16] -19% | [1]; at 11.0 µM 3% | [1]; at 33.0 µM 45% | [2]; at 1.2 µM -4% | [2]; at 3.7 µM -5% | [2]; at 11.0 µM -2% | [2]; at 33.0 µM 2% | [3]; [16] -12% | [4]; at 1.2 µM -2% | [4]; at 3.7 µM 2% | [4]; at 11.0 µM -5% | [4]; at 33.0 µM -22% | [5]; [16] 17% | [5]; at 50.0 µM 63.4% | [6]; at 1.2 µM 9% | [6]; at 3.7 µM 18% | [6]; [16] -7% | [6]; at 11.0 µM 28% | [6]; at 33.0 µM 55% | [7]; at 1.2 µM -4% | [7]; at 3.7 µM -8% | [7]; at 11.0 µM 10% | [8]; at 1.2 µM -6% | [8]; at 3.7 µM -4% | [8]; at 11.0 µM -4% | [9]; at 1.2 µM -3% | [9]; at 3.7 µM -4% | [9]; at 11.0 µM 28% | [10]; [16] -7% | [10]; at 50.0 µM 69.1% | [11]; at 1.2 µM -5% | [11]; at 3.7 µM -5% | [11]; at 11.0 µM -1% | [11]; at 33.0 µM 12%
